{"source": "PubChem BioAssay (EPA / NIEHS)", "key": {"[1]": {"molecular_target": "Nuclear respiratory factor 1 (Homo sapiens) (UniProt Q16656)", "sequence (Q16656 whole entry, looked up)": "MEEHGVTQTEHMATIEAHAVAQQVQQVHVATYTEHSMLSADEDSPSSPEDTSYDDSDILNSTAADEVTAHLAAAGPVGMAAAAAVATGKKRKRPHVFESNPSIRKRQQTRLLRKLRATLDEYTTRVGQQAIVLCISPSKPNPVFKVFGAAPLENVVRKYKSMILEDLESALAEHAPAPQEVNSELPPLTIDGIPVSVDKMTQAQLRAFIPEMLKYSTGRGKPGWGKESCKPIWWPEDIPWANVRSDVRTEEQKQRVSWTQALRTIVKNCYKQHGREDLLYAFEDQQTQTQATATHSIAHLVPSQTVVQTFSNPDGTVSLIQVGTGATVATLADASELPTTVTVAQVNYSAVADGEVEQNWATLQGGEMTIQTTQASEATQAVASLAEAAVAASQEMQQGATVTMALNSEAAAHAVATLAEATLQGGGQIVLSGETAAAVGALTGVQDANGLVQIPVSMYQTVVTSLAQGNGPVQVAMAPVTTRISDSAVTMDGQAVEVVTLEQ", "assay": "ATG_NRF1_CIS: Attagene CIS-FACTORIAL HepG2 Assay for human Nuclear Respiratory Factor 1 (NRF1) Orphan Gene (AID 2282987)", "conditions": "HepG2 NRF1 cis-element reporter, Attagene multiplex; actives raise or lower the signal", "procedure,_shortened": "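Multiplexed cis-reporter assay, HepG2 cells, 24 h treatment. Total RNA → oligo(dT) RT → PCR with reporter-specific primers → 6-FAM primer extension → HpaI cut → CE. Bidirectional fit vs DMSO.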"}, "[2]": {"assay": "ATG_NFI_CIS: Attagene CIS-FACTORIAL HepG2 Assay for human Nuclear Factor I (NFI) (AID 2282989)", "conditions": "HepG2 cis-regulatory reporter, NFI response element transcription; actives raise or lower the signal", "procedure,_shortened": "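HepG2, transient MRTU, 24 h exposure; RNA→cDNA→PCR→FAM label→HpaI→CE fluorescence. Bidirectional fit, DMSO = baseline.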"}, "[3]": {"molecular_target": "Myc proto-oncogene protein (Homo sapiens) (UniProt P01106)", "sequence (P01106 whole entry, looked up)": "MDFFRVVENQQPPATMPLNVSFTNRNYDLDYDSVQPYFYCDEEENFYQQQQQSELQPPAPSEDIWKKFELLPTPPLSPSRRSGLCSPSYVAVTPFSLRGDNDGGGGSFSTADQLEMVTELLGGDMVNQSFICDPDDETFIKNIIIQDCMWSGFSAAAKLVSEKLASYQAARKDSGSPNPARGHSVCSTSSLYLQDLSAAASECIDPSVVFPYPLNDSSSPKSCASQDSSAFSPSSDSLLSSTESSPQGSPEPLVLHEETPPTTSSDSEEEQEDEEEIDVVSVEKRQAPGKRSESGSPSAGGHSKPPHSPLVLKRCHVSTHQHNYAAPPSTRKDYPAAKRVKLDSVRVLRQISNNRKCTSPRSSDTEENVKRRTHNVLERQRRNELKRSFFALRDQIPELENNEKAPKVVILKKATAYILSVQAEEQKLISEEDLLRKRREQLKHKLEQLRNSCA", "assay": "ATG_Myc_CIS: Attagene CIS-FACTORIAL HepG2 Assay for human Myelocytomatosis (Myc) Proto-Oncogene Transcription Factor (AID 2282990)", "conditions": "HepG2, Attagene cis-reporter transcription factor activity; actives raise or lower the signal", "procedure,_shortened": "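Cells of the HepG2 human liver line bear multiple cis-driven reporter transcription units. Reporter mRNA after 24 h exposure is reverse-transcribed, amplified, labelled and resolved by capillary electrophoresis, with gain- or loss-of-signal fitting relative to DMSO.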"}, "[4]": {"assay": "ATG_NRF2_ARE_CIS: Attagene CIS-FACTORIAL HepG2 Assay for human Nuclear Factor Erythroid 2 Related Factor 2 (NFR2) response to Antioxidant Response Elements (ARE) (AID 2282992)", "conditions": "HepG2 Attagene ARE/NRF2 reporter, transcription factor activity; actives raise or lower the signal", "procedure,_shortened": "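Transient MRTU transfection of HepG2; 24 h compound exposure; TriZol RNA, RT with oligo(dT), PCR, 6-FAM primer extension, HpaI cut, CE. Bidirectional fit vs DMSO.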"}, "[5]": {"assay": "ATG_Oct_MLP_CIS: Attagene CIS-FACTORIAL HepG2 Assay for human Octamer-Binding Transcription Factor (Oct) (AID 2282993)", "conditions": "HepG2 Attagene cis-factorial Oct reporter, mRNA; actives raise or lower the signal", "procedure,_shortened": "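Multiplexed cis-reporter assay in human liver HepG2 cells, 24 h incubation. Reporter RNA amplified and labelled, then resolved by capillary electrophoresis; DMSO serves as negative control and baseline.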"}, "[6]": {"molecular_target": "Cellular tumor antigen p53 (Homo sapiens) (UniProt P04637)", "sequence (P04637 whole entry, looked up)": "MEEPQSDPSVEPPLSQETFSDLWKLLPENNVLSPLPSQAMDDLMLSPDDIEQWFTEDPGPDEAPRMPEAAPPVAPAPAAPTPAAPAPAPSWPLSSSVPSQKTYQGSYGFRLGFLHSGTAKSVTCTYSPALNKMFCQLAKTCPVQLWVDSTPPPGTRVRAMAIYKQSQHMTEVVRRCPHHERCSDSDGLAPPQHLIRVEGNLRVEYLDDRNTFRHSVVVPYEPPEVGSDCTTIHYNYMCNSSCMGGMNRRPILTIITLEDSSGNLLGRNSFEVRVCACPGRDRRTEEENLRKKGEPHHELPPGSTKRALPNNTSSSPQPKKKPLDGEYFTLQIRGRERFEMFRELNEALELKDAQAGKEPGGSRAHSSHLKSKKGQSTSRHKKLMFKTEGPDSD", "assay": "ATG_p53_CIS: Attagene CIS-FACTORIAL HepG2 Assay for human p53 Transcription Factor (AID 2282994)", "conditions": "HepG2 p53 cis-element reporter, Attagene mRNA; actives raise or lower the signal", "procedure,_shortened": "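HepG2, transient MRTU transfection (cis promoter elements, endogenous TFs); 24 h dosing; RNA isolation, RT-PCR, 6-FAM primer extension, HpaI digest, CE fluorescence; bidirectional fit vs DMSO.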"}, "[7]": {"assay": "BSK_3C_TissueFactor: BioMAP Diversity Plus: 3C Assay for Tissue Factor Biomarker Activity (AID 2282997)", "conditions": "BioMAP 3C HUVEC, tissue factor biomarker readout; actives raise or lower the signal", "procedure,_shortened": "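Primary human umbilical vein endothelial cells in the 3C system were exposed to test chemical for 24 h, then Tissue Factor measured by ELISA. Activity was fitted bidirectionally against DMSO as negative control and baseline.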"}, "[8]": {"assay": "BSK_3C_uPAR: BioMAP Diversity Plus: 3C Assay for Urokinase-type plasminogen activator receptor (uPAR) Biomarker Activity (AID 2282998)", "conditions": "BioMAP 3C HUVEC, uPAR biomarker ELISA; actives raise or lower the signal", "procedure,_shortened": "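Dose primary human umbilical vein endothelial cells, incubate 24 h, measure cell-surface uPAR by ELISA, then fit the signal in both directions against the DMSO negative control.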"}, "[9]": {"assay": "BSK_3C_VCAM1: BioMAP Diversity Plus: 3C Assay for Vascular cell adhesion molecule 1 (VCAM1) Biomarker Activity (AID 2282999)", "conditions": "BioMAP 3C HUVEC, VCAM1 ELISA, cytokine-stimulated; actives raise or lower the signal", "procedure,_shortened": "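Endothelial cells from human umbilical vein are treated with test chemical. At 24 h, VCAM-1 is measured by ELISA, and responses in either direction are fitted relative to DMSO.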"}, "[10]": {"molecular_target": "human Peroxisome Proliferator-activated Receptor delta (PPARd), PPARD (gene 5467) (UniProt Q03181)", "sequence (Q03181 whole entry, looked up)": "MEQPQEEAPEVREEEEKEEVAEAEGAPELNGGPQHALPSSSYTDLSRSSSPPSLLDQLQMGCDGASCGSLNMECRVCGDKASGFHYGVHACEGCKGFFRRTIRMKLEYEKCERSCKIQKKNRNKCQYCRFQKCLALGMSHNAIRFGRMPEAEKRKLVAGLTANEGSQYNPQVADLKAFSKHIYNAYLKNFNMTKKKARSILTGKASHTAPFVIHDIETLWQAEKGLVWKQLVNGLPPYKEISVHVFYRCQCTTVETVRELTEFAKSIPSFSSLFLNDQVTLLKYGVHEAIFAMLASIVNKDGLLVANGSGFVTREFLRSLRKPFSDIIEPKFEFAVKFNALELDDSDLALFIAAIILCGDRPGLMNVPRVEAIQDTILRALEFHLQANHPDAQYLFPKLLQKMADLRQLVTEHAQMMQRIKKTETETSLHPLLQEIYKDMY", "assay": "ATG_PPARd_TRANS: Attagene TRANS-FACTORIAL HepG2 Assay for human Peroxisome Proliferator-activated Receptor delta (PPARd) (AID 2283002; active = hit-call score of the fitted dose curve at least 0.9, where 1 is the maximum)", "procedure,_shortened": "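Cell-based TRANS reporter: HepG2, transient MRTU transfection, 24 h exposure. Readout = reporter mRNA (RT-PCR/CE, 6-FAM). Gain-of-signal fit vs DMSO control.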"}, "[11]": {"read-out": "Intercellular Adhesion Molecule 1 (ICAM1), ICAM1 (gene 3383)", "assay": "BSK_3C_ICAM1: BioMAP Diversity Plus: 3C Assay for Intercellular Adhesion Molecule 1 (ICAM1) Biomarker Activity (AID 2283003)", "conditions": "primary human endothelial cells (HUVEC); actives raise or lower the signal", "procedure,_shortened": "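Primary human umbilical vein endothelial cells in the BioMAP 3C system were exposed to chemicals for 24 h, then ICAM-1 was quantified by ELISA. Activity was fitted bidirectionally against the DMSO negative control baseline.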"}, "[12]": {"assay": "BSK_3C_Proliferation: Cell Proliferation Assessment in the BioMAP Diversity Plus: 3C Assay (AID 2283006);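 for AC50: potency may reflect either rise or fall in cell number versus DMSO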", "conditions": "primary human endothelial cells (HUVEC)", "procedure,_shortened": "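Human umbilical vein endothelial cells were grown sub-confluent and exposed to chemical for 48 h, then fixed with 10% TCA and stained with 0.1% sulforhodamine B; absorbance at 560 nm gave relative cell number, fitted bidirectionally against DMSO baseline.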"}, "[13]": {"molecular_target": "Nuclear receptor subfamily 1 group I member 2 (Homo sapiens) (UniProt O75469)", "sequence (O75469 whole entry, looked up, the tested form may be a part)": "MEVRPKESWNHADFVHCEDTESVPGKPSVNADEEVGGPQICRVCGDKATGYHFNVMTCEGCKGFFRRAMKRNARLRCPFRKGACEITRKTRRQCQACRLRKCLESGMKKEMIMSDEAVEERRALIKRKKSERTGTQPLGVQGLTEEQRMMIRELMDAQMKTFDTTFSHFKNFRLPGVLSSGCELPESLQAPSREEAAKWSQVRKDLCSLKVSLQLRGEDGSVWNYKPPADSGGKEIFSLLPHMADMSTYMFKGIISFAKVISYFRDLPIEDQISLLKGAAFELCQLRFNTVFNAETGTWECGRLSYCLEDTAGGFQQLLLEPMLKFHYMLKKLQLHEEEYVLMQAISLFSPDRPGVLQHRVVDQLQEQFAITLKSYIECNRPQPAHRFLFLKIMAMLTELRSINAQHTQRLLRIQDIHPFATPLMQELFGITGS", "assay": "ATG_PXR_TRANS: Attagene TRANS-FACTORIAL HepG2 Assay for human Pregnane X Receptor (PXR) (AID 2283008; active = hit-call score of the fitted dose curve at least 0.9, where 1 is the maximum)", "procedure,_shortened": "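Read-out is fluorescence of labelled reporter cDNA fragments separated by capillary electrophoresis after RT-PCR and HpaI digestion. Source: HepG2 cells carrying PXR-GAL4/UAS reporter constructs, treated 24 h; activity fitted upward relative to DMSO.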"}, "[14]": {"molecular_target": "human Retinoic Acid Receptor gamma (RARg), RARG (gene 5916) (UniProt P13631)", "sequence (P13631 whole entry, looked up, the tested form may be a part)": "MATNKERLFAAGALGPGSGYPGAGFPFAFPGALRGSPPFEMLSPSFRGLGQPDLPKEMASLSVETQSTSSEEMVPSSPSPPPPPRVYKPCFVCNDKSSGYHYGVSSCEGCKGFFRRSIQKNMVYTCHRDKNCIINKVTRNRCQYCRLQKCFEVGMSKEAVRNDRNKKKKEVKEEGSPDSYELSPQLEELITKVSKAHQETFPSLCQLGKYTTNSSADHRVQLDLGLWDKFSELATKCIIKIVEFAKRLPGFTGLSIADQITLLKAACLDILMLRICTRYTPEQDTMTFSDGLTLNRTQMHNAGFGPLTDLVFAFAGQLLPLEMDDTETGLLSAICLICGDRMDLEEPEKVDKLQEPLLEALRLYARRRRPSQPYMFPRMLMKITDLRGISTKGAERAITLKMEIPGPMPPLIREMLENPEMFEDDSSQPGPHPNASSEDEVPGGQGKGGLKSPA", "assay": "ATG_RARg_TRANS: Attagene TRANS-FACTORIAL HepG2 Assay for human Retinoic Acid Receptor gamma (RARg) (AID 2283009; active = hit-call score of the fitted dose curve at least 0.9, where 1 is the maximum)", "procedure,_shortened": "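HepG2 cells transiently transfected with multiplexed reporter units expressing chimeric RARg-GAL4 and GAL4-UAS-driven reporters; 24 h compound exposure. Reporter mRNA quantified by RT-PCR with fluorescent labelling and capillary electrophoresis; gain-of-signal fitted relative to DMSO baseline.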"}, "[15]": {"assay": "BSK_4H_Eotaxin3: BioMAP Diversity Plus: 4H Assay for Eotaxin 3 Biomarker Activity (AID 2283000);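 note: CCL26 protein level quantified by ELISA in parallel with SRB cytotoxicity check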", "conditions": "primary human endothelial cells (HUVEC); actives raise or lower the signal", "procedure,_shortened": "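HUVEC, 24 h post-dose, ELISA for Eotaxin-3/CCL26. Gain or loss of signal fitted bidirectionally vs DMSO baseline.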"}, "[16]": {"molecular_target": "Peroxisome proliferator-activated receptor gamma (Homo sapiens) (UniProt P37231)", "sequence (P37231 whole entry, looked up, the tested form may be a part)": "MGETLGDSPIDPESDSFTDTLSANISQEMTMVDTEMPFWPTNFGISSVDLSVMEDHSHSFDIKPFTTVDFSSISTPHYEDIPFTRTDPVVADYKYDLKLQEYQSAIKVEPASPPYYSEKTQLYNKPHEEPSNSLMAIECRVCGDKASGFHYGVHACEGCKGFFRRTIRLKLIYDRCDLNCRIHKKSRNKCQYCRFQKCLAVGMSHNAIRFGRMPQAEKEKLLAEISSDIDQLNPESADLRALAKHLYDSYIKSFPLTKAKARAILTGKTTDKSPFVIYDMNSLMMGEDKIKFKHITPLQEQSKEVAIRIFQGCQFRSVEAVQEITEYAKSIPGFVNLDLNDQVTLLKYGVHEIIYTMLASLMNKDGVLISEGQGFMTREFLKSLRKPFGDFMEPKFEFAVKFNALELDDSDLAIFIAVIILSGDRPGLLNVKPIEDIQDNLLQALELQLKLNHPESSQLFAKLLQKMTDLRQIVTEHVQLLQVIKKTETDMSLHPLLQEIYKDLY", "assay": "ATG_PPARg_TRANS: Attagene TRANS-FACTORIAL HepG2 Assay for human Peroxisome Proliferator-activated Receptor-gamma (PPARg) (AID 2283007; active = hit-call score of the fitted dose curve at least 0.9, where 1 is the maximum)", "procedure,_shortened": "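Transient transfection of HepG2 with GAL4-UAS-driven reporter units; chemical dosing 24 h; total RNA → oligo(dT) RT → PCR with reporter primers → 6-FAM primer extension → HpaI digest 2 h 37 C → capillary electrophoresis. Positive direction vs DMSO.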"}}, "note": "Inconclusive results are not listed. Active and inactive are the calls of the source. Rule for the calls, unless noted: active = hit-call score of the fitted dose curve at least 0.9, where 1 is the maximum; inactive = score below 0.9.", "data": [{"smiles": "O=S1(=O)OCC2C(CO1)C1(Cl)C(Cl)=C(Cl)C2(Cl)C1(Cl)Cl", "note": "(centres undefined)", "values": [{"measurement": "outcome", "setting": "[1]", "result": "inactive"}, {"measurement": "AC50", "setting": "[2]", "result": "178 µM (active)"}, {"measurement": "AC50", "setting": "[3]", "result": "172 µM (active)"}, {"measurement": "AC50", "setting": "[4]", "result": "44.5 µM (active)"}, {"measurement": "AC50", "setting": "[5]", "result": "170 µM (active)"}, {"measurement": "AC50", "setting": "[6]", "result": "18.3 µM (active)"}, {"measurement": "outcome", "setting": "[7]", "result": "inactive"}, {"measurement": "AC50", "setting": "[8]", "result": "20 µM (active)"}, {"measurement": "outcome", "setting": "[9]", "result": "inactive"}, {"measurement": "outcome", "setting": "[10]", "result": "inactive"}, {"measurement": "outcome", "setting": "[11]", "result": "inactive"}, {"measurement": "AC50", "setting": "[12]", "result": "25.1 µM (active)"}, {"measurement": "AC50", "setting": "[13]", "result": "2.37 µM (active)"}, {"measurement": "outcome", "setting": "[14]", "result": "inactive"}]}, {"smiles": "Cc1cccc(N)c1", "values": [{"measurement": "outcome", "setting": "[1]", "result": "inactive"}, {"measurement": "outcome", "setting": "[2]", "result": "inactive"}, {"measurement": "outcome", "setting": "[3]", "result": "inactive"}, {"measurement": "outcome", "setting": "[4]", "result": "inactive"}, {"measurement": "outcome", "setting": "[5]", "result": "inactive"}, {"measurement": "outcome", "setting": "[6]", "result": "inactive"}, {"measurement": "outcome", "setting": "[7]", "result": "inactive"}, {"measurement": "outcome", "setting": "[8]", "result": "inactive"}, {"measurement": "outcome", "setting": "[9]", "result": "inactive"}, {"measurement": "outcome", "setting": "[15]", "result": "inactive"}, {"measurement": "outcome", "setting": "[10]", "result": "inactive"}, {"measurement": "outcome", "setting": "[11]", "result": "inactive"}, {"measurement": "outcome", "setting": "[12]", "result": "inactive"}, {"measurement": "outcome", "setting": "[16]", "result": "inactive"}, {"measurement": "outcome", "setting": "[14]", "result": "inactive"}]}]}
